Test results from PubChem BioAssay (NCI).
The panel holds about 79,000 compounds, 15% with a hit somewhere; the sample as a whole holds those more often. A number with no mark means an inactive call. Active and inactive are the calls of the source. No stated cut-off is given here; in the data, active means growth inhibition above about 70%; inactive means the rest.

Assay: NCI Yeast Anticancer Drug Screen. Data for the rad14 strain (AID 159);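 further: 0% = growth of vehicle-treated control cultures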
Conditions: S. cerevisiae rad14 strain growth inhibition, hits give high values
Method: Growth inhibition of yeast strains with defined genetic alterations is measured as a screen for potential anti-cancer activity. Selected strains with alterations in DNA damage repair or cell cycle control were exposed to compounds and growth inhibition was measured relative to vehicle treated controls. The strain used in this assay is rad14

In the case of `NNc1ccccc1-c1nc2ccccc2[nH]1`, the growth inhibition (at 1.2 µM) is reported as -2%, the growth inhibition (at 3.7 µM) is reported as -5% and the growth inhibition (at 11.0 µM) is reported as -1%. It also gave a growth inhibition (at 33.0 µM) of 0% and a growth inhibition (at 100.0 µM) of 49%.

With `O=S(=O)(c1cccc(C(F)(F)F)c1)N1c2ccccc2-n2cccc2C1c1cccnc1` (stereo not given) the growth inhibition (at 1.2 µM) was -51%, the growth inhibition (at 3.7 µM) was -17% and the growth inhibition (at 11.0 µM) was 73% (active). For the same compound, the growth inhibition (at 33.0 µM) was 94% (active) and the growth inhibition (at 100.0 µM) was 89% (active).

`O=C(O)c1cc2c(cc1S(=O)(=O)O)C1C(C3C2C2(Cl)C(Cl)=C(Cl)C3(Cl)C2(Cl)Cl)C2(Cl)C(Cl)=C(Cl)C1(Cl)C2(Cl)Cl` (stereo not given) gave a growth inhibition (at 1.2 µM) of 0%, a growth inhibition (at 3.7 µM) of 3% and a growth inhibition (at 11.0 µM) of 24%. The growth inhibition (at 33.0 µM) was 84% (active) and the growth inhibition (at 100.0 µM) was 96% (active).

Compound `N#CCC(=O)N/N=C(\c1ccccc1)C(c1ccccc1)C1(O)C(=O)Nc2c(Cl)ccc(Cl)c21` (stereo not given) has a growth inhibition (at 1.2 µM) of 3%, a growth inhibition (at 3.7 µM) of 7% and a growth inhibition (at 11.0 µM) of 10%. For the same compound, the growth inhibition (at 33.0 µM) was 27% and the growth inhibition (at 100.0 µM) was 39%.

Compound `CC(C)CCC[C@@H](C)[C@H]1CC[C@H]2[C@@H]3CC[C@H]4C[C@H](N)CC[C@]4(C)[C@H]3CC[C@]12C` has a growth inhibition (at 1.2 µM) of -1%, a growth inhibition (at 3.7 µM) of 1% and a growth inhibition (at 11.0 µM) of -1%. It also gave a growth inhibition (at 33.0 µM) of -4% and a growth inhibition (at 100.0 µM) of -1%.

For `Cc1c(C(=O)/C=C/c2ccccc2[N+](=O)[O-])[n+](=O)c2ccccc2n1[O-]`, the growth inhibition (at 1.2 µM) was 37%, the growth inhibition (at 3.7 µM) was 61% and the growth inhibition (at 11.0 µM) was 73% (active). The growth inhibition (at 33.0 µM) was 74% (active) and the growth inhibition (at 100.0 µM) was 76% (active).

In the case of `COc1ccc2c3c1OC(C)C31CC(=O)CCC1CC2` (stereo not given), the growth inhibition (at 1.2 µM) is reported as -2%, the growth inhibition (at 3.7 µM) is reported as 1% and the growth inhibition (at 11.0 µM) is reported as 2%. It also gave a growth inhibition (at 33.0 µM) of 1% and a growth inhibition (at 100.0 µM) of 7%.

Compound `COc1ccc2nc3cccc([N+](=O)[O-])c3c(NCCNCCN(C)C)c2c1` has a growth inhibition (at 1.2 µM) of -2%, a growth inhibition (at 3.7 µM) of -2% and a growth inhibition (at 11.0 µM) of 0%. For the same compound, the growth inhibition (at 33.0 µM) was 1% and the growth inhibition (at 100.0 µM) was 4%.
